# Test results published in publication PMC4336329 (PLoS ONE, 2015).
# About 14,000 (4.5%) of roughly 310,000 compounds showed an effect of 50% or more. Effects have a minus sign here. The entries come from a sample that favours strong results as a whole.
# Target: human ether-à-go-go-related gene (hERG) potassium channel (human, UniProt Q12809)
# Assay: primary screen, population patch clamp on CHO cells stably expressing hERG; higher = less effect of the substance
# 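Further: peak tail current of the secondary pulse compared with the same well before compound.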
# Chain of human ether-à-go-go-related gene (hERG) potassium channel (Q12809 whole entry, looked up): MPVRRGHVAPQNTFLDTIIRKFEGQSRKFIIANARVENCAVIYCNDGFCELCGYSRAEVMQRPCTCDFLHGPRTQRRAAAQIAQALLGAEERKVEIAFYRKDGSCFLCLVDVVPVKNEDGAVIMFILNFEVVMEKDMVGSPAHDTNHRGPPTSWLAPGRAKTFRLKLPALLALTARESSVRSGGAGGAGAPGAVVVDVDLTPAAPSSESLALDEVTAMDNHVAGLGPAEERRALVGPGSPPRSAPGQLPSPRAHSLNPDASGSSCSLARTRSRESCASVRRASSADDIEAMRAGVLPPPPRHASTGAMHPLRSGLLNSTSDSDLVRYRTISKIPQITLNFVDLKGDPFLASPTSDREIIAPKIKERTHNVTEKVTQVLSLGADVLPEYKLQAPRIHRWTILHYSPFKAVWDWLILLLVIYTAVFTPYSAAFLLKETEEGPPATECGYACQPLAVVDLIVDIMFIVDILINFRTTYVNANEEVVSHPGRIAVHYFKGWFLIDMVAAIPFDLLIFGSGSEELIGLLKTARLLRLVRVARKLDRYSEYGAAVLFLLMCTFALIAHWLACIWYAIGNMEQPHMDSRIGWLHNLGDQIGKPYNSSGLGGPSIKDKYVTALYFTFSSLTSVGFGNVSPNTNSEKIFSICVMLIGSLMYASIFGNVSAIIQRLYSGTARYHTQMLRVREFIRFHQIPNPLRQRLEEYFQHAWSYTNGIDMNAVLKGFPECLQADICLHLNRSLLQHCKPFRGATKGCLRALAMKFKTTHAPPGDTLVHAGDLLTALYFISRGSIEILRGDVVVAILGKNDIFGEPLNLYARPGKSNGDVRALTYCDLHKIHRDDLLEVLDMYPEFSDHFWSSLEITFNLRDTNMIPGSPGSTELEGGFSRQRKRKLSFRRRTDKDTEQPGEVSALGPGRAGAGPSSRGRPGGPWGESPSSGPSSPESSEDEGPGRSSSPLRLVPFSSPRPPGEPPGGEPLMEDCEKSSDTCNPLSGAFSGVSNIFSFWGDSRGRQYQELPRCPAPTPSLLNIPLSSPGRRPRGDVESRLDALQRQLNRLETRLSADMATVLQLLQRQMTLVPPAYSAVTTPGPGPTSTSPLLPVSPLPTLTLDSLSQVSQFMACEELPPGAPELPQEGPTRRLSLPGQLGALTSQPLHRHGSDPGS
row,SMILES,"hERG current change (%, negative = inhibition) at 10uM [%]"
1,CCn1cc(C(=O)NCc2ccco2)c(=O)c2cc(S(=O)(=O)N3CCCC3)ccc21,-4.37
2,CN(Cc1cccs1)C(=O)CCCc1c[nH]c2ccccc12,-1.49
3,COc1ccc(NC(=O)CN(C)C(=O)c2ccc(NC3CC3)c([N+](=O)[O-])c2)cc1,-72.8
4,O=C(OCC(=O)N1CCCC1=O)c1nc(Cl)ccc1Cl,5.78
5,CC1CN(C(=O)CCC(=O)NCc2ccc(Cl)cc2)c2ccccc2O1 (centres unmarked),-53.6
6,FC(F)(F)c1cccc(Cn2c3[n+](c4ccc(C(F)(F)F)cc42)CCCCC3)c1.[Cl-],-17.6
7,S=C(NCc1ccccc1)Nc1ccc(Cl)cc1,-25.1
8,COc1ccc(-c2cc(C)no2)cc1S(=O)(=O)NCC1CCN(Cc2cc(C)ccc2C)CC1,-72
9,OCCN1CCN(c2nc(-c3ccccc3)c3cc(Br)ccc3n2)CC1,-47.7
10,Cc1sc2ncn(CC(=O)NCCCC(=O)N3CCN(c4ncccn4)CC3)c(=O)c2c1C,7.64
11,CC(C)C(=O)N(Cc1ccc2c(c1)OCO2)Cc1ccccn1.Cl,-7.53
12,CCOC(=O)CCc1c(C)nc(SCC(=O)O)c(C#N)c1C,-2.59
13,O=C(NCCNS(=O)(=O)c1ccccc1)c1ccc([N+](=O)[O-])cc1,-12
14,CCS(=O)(=O)N1CCC(C(=O)N2CCC3(CC2)OCCO3)CC1,6.65
15,Cl.O=C(CCN1CCCCCC1)Nc1ccccc1F,-4.4
16,O=C(OCn1nnc2ccccc2c1=O)c1cc(-c2ccccc2)nc2ccccc12,6.74
17,CCn1c(CS(=O)Cc2ccc(Cl)cc2Cl)nnc1SCc1c(Cl)cccc1Cl (centres unmarked),-6.78
18,CC(=O)c1cccc(CN2CCN(CCc3ccccc3)C(CCO)C2)c1 (centres unmarked),-53.3
19,Cc1ccccc1OCC(=O)Nc1ccc(N2CCN(C(=O)C(C)C)CC2)c(Cl)c1,-31.2
20,O=C(c1cccc(S(=O)(=O)Nc2ccccc2Cl)c1)N1CCC1,-0.443
21,O=C(CN1CCN(Cc2ccccc2Cl)CC1)N/N=C/c1ccco1,-21.8
22,COCCN(C(=O)CC1C(=O)NCCN1Cc1ccc(-c2ccccc2)cc1)C(C)C (centres unmarked),1
23,CCOC(=O)C(=O)N(Nc1ccccc1C)c1ccccc1C,-14.3

row,SMILES,"hERG current change (%, negative = inhibition) at 10uM [%]"
1,COc1cccc(C(=O)NCC(C)(C)SCc2ccc(F)cc2)c1,-28.2
2,COc1ccc(CNCCc2ccccc2)cc1OCC(N)=O,-12
3,COc1ccc(C)cc1NC(=O)NC1CCN(Cc2ccccc2)CC1,-31.4
4,Cc1ccc(CN(C)CCc2ccccn2)cc1,-41.1
5,Cc1nn(Cc2ccccc2)c(C)c1NC(=O)CCCn1nc(C)c([N+](=O)[O-])c1C,-16.3
6,CCOCCCn1c(=NC(C)=O)c(C#N)cc2c(=O)n3cccc(C)c3nc21,-41.8
7,CS(=O)(=O)N(CC(=O)NCc1cccnc1)Cc1ccc(Cl)cc1,-30.1
8,CN=C(NC1CCCCC1)c1ccc([N+](=O)[O-])cc1,1.68
9,COc1ccc(NS(=O)(=O)c2cccc(C(=O)NCC(c3ccco3)N3CCCC3)c2)cc1 (centres unmarked),-36.8
10,Cc1ccc(NC(=O)CC2S/C(=N/N=C3/NC(=O)CS3)NC2=O)cc1 (centres unmarked),19.5
11,CCOC(=O)c1c(NC(=O)CCS(=O)(=O)c2ccccc2)sc2c1CCN(C(C)C)C2.Cl,-72.4
12,CCCCn1c(N)c(N(CCC(C)C)C(=O)c2cc(Cl)nc3ccccc23)c(=O)[nH]c1=O,15.2
13,O=C(COC(=O)c1ccccc1C(=O)N1CCN(c2ccc(F)cc2)CC1)NCc1ccccc1,-73.6
14,Cc1c2cnn(CC(=O)N3CCC4(CC3)OCCO4)c(=O)c2c(C)n1Cc1ccccc1,-0.415
15,CCOC(=O)N1CCC(NC(=O)COc2cc(=O)n(C)c3ccccc23)CC1,6.6
16,CCCNC(=O)c1ccc2c(c1)ncn2-c1ccccc1OC,-60.3
17,COc1ccc(S(=O)(=O)N2CCN(Cc3cc(OC)c(OC)cc3OC)CC2)cc1.O=C(O)C(=O)O,-11.5
18,O=C(NNC(=S)NCc1ccccc1)c1ccc2c(c1)OCO2,8.77
19,CC(=O)NC12CC3CC(C1)CC(C(=O)N1CCN(S(=O)(=O)c4ccccc4[N+](=O)[O-])CC1)(C3)C2,-20.8
20,COCCCNC(=O)c1cn(-c2cccc(OC)c2)c(=O)c2ccccc12,18.1
21,O=C(c1ccccc1)N1CCN(c2nc3ccc([N+](=O)[O-])cc3s2)CC1,-55.4
22,N#CCCn1cc(C(=O)Nc2ccc(F)cc2)c(-c2ccccc2)n1,-15.2
23,Cc1cc(N2CCN(C)CC2)nc2ccc(NC(=O)CCC3CCCC3)cc12,-74.6

row,SMILES,"hERG current change (%, negative = inhibition) at 10uM [%]"
1,Fc1ccc(-c2nn(-c3ccccc3)cc2CNCc2ccccc2)cc1,1.75
2,Cc1nn(-c2ccccc2)c(N2CCCC2)c1/C=N/NC(=O)c1cc2ccccc2cc1O,-55.5
3,C=CCn1c(SCC(=O)O)nnc1-c1cccs1,0.617
4,O=C(/C=C/c1ccc([N+](=O)[O-])cc1)c1cccnc1,-53
5,O=C(Nc1ccc2oc(=O)ccc2c1)c1cc([N+](=O)[O-])ccc1N1CCOCC1,-41.8
6,CC(=O)NCCOC(=O)c1nn(Cc2ccccc2)c(=O)c2ccccc12,-22.4
7,O=C(c1cnn(C(=O)c2cccc(S(=O)(=O)N3CCOCC3)c2)c1)c1cc(Cl)cc(Cl)c1O,-44.5
8,CCCOc1ccc(C(=O)Nc2ccc(N3CCN(C(=O)c4ccco4)CC3)cc2)cc1,13.2
9,Cc1ccc(S(=O)(=O)Nc2cc(C(=O)NCCN(C)C)ccc2N2CCCCC2)cc1,-36.8
10,CC(=O)Nc1ccc(Nc2ccc3c4c(cc(=O)n3C)-c3ccccc3C(=O)c24)cc1,9.74
11,CC1(COS(N)(=O)=O)CCCCC1,1.76
12,CCN(Cc1ccc(OC)c(F)c1)C(=O)c1cc2ccccc2o1,-24.7
13,COc1ccc(NS(=O)(=O)c2ccc(OCC(=O)N3CCOCC3)cc2)cc1Cl,8.46
14,COc1ccc(CCNC(=O)C2CCN(C(=O)c3cccs3)CC2)cc1,-0.649
15,CCCCN(CC)CCNC(=O)c1cc2c(C)nc3ccccc3c2o1,-53.5
16,O=C(CN1CCN(Cc2ccccc2)CC1)N1N=CCC1c1ccccc1 (centres unmarked),-1.06
17,Cc1ccc(NC(=S)Nc2nc(CC(=O)Nc3ccccc3)cs2)cc1,13
18,Cc1ccc2c(c1)NC(=O)C(CC(=O)NCCN(C)C)O2 (centres unmarked),-2.42
19,C=CCn1c(=O)c(C(=O)NCc2ccccc2)c(O)c2ccccc21,15.4
20,Cc1cccc(C)c1NC(=O)COC(=O)c1cc(=O)c2ccccc2o1,5.2
21,C[C@H](NC(=O)c1ccco1)C(=O)N1CCCC1,21.7
22,CC(=O)N1CCN(c2ccc([N+](=O)[O-])c(-n3nc(C)cc3C)c2)CC1,-51.9
23,O=C(CSc1nnc2ccc(-c3ccccn3)nn12)Nc1ccc(F)cc1F,-18

row,SMILES,"hERG current change (%, negative = inhibition) at 10uM [%]"
1,COc1ccc(/C=N/Nc2cc(C)nc3ccc(Br)cc23)cc1,-35.1
2,C=CCn1c(SCc2ccc(C(=O)O)cc2)nc2sc(C)c(C)c2c1=O,-4.36
3,O=C(NCc1ccccc1Cl)c1ccc(CS(=O)Cc2ccc(Cl)cc2)o1 (centres unmarked),-46.9
4,CC(NS(=O)(=O)c1ccc(CCC(=O)NCc2cccnc2)cc1)c1ccccc1 (centres unmarked),-1.35
5,O=C(CSCc1ccc(Cl)cc1)Nc1nccs1,6.08
6,O=C(COC(=O)c1ccc(Cl)c(S(=O)(=O)N2CCCC2)c1)NCc1cccs1,-39.8
7,COc1ccc(NC(=O)C2CCCN(C)C2)cc1OCC(C)C (centres unmarked),-1.9
8,COCCCNCCOc1ccc(C(C)(C)c2ccccc2)cc1.O=C(O)C(=O)O,-54.5
9,CCc1ccccc1NC(=O)CSc1nc(-c2ccccc2)nn1C(=O)c1cccc([N+](=O)[O-])c1,-0.129
10,O=C(CCOc1ccccc1)OCC(=O)c1cc2ccccc2o1,-10.3
11,CCOC(=O)N1CCN(C(=O)c2ccc(OC)cc2)CC1,19.8
12,CN(C)CCSc1nc(-c2ccccc2)nc2c1CCCC2,-51.3
13,CCOC(=O)c1c(NC(=O)CCCN2CCOCC2)sc2c1CC(C)(C)OC2,-9.14
14,CCOc1ccc(C(C(=O)NC2CCCC2)N(CCCO)C(=O)c2ccc(-c3ccccc3)[nH]2)cc1 (centres unmarked),-61.6
15,CCOCCCNCC(=O)Nc1ccc(OC(F)(F)F)cc1.Cl,-56.4
16,O=C(Cc1ccccc1)Nc1cccc(-c2nc3ncccc3o2)c1,13.6
17,Cc1ccc(C2=NCCn3c2c2ccc([N+](=O)[O-])cc2[n+]3[O-])cc1,-7.51
18,CCOC(=O)C1=C(c2ccc(O)cc2)NC(=O)NC1C (centres unmarked),9.47
19,O=C(O)c1ccc(CSCc2ccccc2F)o1,-1.86
20,CCOCCCNC(=O)CN1CCN(Cc2ccccc2C)C1=O,-5.69
